{
  "source": "PubChem BioAssay (EPA / NIEHS)",
  "note": "Active and inactive are the calls of the source. How the source made its calls: active means hit-call score of the fitted dose curve at least 0.9, where 1 is the maximum; inactive means score below 0.9.",
  "data": [
    {"read-out": "Low-density lipoprotein receptor (LDLR), LDLR (gene 3949)", "experiment": "BSK_CASM3C_LDLR: BioMAP Diversity Plus: CASM3C Assay for Low-density lipoprotein receptor (LDLR) Biomarker Activity (AID 2283045);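 further: LDLR protein level on the cell surface quantified by ELISA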", "details": "primary human coronary artery smooth muscle cells; actives raise or lower the signal", "values": [
      {"smiles": "Cc1c(COC(=O)[C@@H]2[C@H](/C=C(\\Cl)C(F)(F)F)C2(C)C)cccc1-c1ccccc1", "outcome": "inactive"},
      {"smiles": "O=c1n(Cl)c(=O)n(Cl)c(=O)n1Cl", "outcome": "inactive"},
      {"smiles": "CC1(C)CCC(=Cc2ccc(Cl)cc2)C1(O)Cn1cncn1", "note": "(stereo unspecified)", "outcome": "inactive"},
      {"smiles": "COC(=O)N(C(=O)N1CO[C@@]2(C(=O)OC)Cc3cc(Cl)ccc3C2=N1)c1ccc(OC(F)(F)F)cc1", "outcome": "inactive"},
      {"smiles": "CC1(C)CON(Cc2ccccc2Cl)C1=O", "outcome": "inactive"},
      {"smiles": "Cn1c(-c2ccccc2)cc(-c2ccccc2)[n+]1C", "outcome": "inactive"},
      {"smiles": "COC(=O)NC(=S)Nc1ccccc1NC(=S)NC(=O)OC", "outcome": "inactive"},
      {"smiles": "N#CN=C1SCCN1Cc1ccc(Cl)nc1", "outcome": "inactive"},
      {"smiles": "CS(=O)(=O)c1cc(C(F)(F)F)ccc1C(=O)c1cnoc1C1CC1", "outcome": "inactive"},
      {"smiles": "COP(=S)(OC)SCn1nnc2ccccc2c1=O", "outcome": "inactive"},
      {"smiles": "CCSC(=O)N1CCCCCC1", "outcome": "inactive"},
      {"smiles": "O=C(O)c1c(Cl)ccc2cc(Cl)cnc12", "outcome": "inactive"},
      {"smiles": "CCCCOCN(C(=O)CCl)c1c(CC)cccc1CC", "outcome": "inactive"},
      {"smiles": "CC(C)N1C(=O)c2ccccc2NS1(=O)=O", "outcome": "inactive"},
      {"smiles": "CCCCC(O)(Cn1cncn1)c1ccc(Cl)cc1Cl", "note": "(stereo unspecified)", "outcome": "inactive"},
      {"smiles": "COCC(C)N(C(=O)CCl)c1c(C)csc1C", "note": "(stereo unspecified)", "outcome": "inactive"},
      {"smiles": "CC1(C)C(C=C(Cl)Cl)C1C(=O)OC(C#N)c1cccc(Oc2ccccc2)c1", "note": "(stereo unspecified)", "outcome": "inactive"},
      {"smiles": "CCOP(=S)(OCC)Oc1nc(Cl)n(C(C)C)n1", "outcome": "inactive"},
      {"smiles": "COP(=O)(OC)O/C(C)=C/C(=O)N(C)C", "outcome": "inactive"},
      {"smiles": "CCN(CC)c1nc(C)cc(OP(=S)(OC)OC)n1", "outcome": "inactive"},
      {"smiles": "Cc1cc(C)nc(Nc2ccccc2)n1", "outcome": "inactive"},
      {"smiles": "O=P(O)(O)CCCl", "outcome": "inactive"},
      {"smiles": "CC(C)(C)C(=O)C(Oc1ccc(Cl)cc1)n1cncn1", "note": "(stereo unspecified)", "outcome": "inactive"},
      {"smiles": "C=C(C)CN(CC)c1c([N+](=O)[O-])cc(C(F)(F)F)cc1[N+](=O)[O-]", "outcome": "inactive"},
      {"smiles": "C=CCOC(=O)C(C)(C)OC(=O)c1cc(-n2c(=O)cc(C(F)(F)F)n(C)c2=O)ccc1Cl", "outcome": "inactive"},
      {"smiles": "CCN(CC)C(=O)C(C)Oc1cccc2ccccc12", "note": "(stereo unspecified)", "outcome": "inactive"},
      {"smiles": "COCc1cnc(C2=NC(C)(C(C)C)C(=O)N2)c(C(=O)O)c1", "note": "(stereo unspecified)", "outcome": "inactive"},
      {"smiles": "O=C1C2CC=CCC2C(=O)N1SC(Cl)(Cl)Cl", "note": "(stereo unspecified)", "outcome": "inactive"},
      {"smiles": "CCCC(=NOCC)C1=C(O)CC(CC(C)SCC)CC1=O", "note": "(stereo unspecified)", "outcome": "inactive"},
      {"smiles": "CO/N=C(/C1=NOCCO1)c1ccccc1Oc1ncnc(Oc2ccccc2Cl)c1F", "AC50": "13.5 µM (active)"},
      {"smiles": "CC(C)Oc1cccc(NC(=O)c2ccccc2C(F)(F)F)c1", "outcome": "inactive"},
      {"smiles": "CC(C)C1(C)N=C(c2ncccc2C(=O)O)NC1=O", "note": "(stereo unspecified)", "outcome": "inactive"},
      {"smiles": "COCC(=O)N(c1c(C)cccc1C)C(C)C(=O)OC", "note": "(stereo unspecified)", "outcome": "inactive"},
      {"smiles": "CC(C)N1C(=O)N(c2ccccc2)CSC1=NC(C)(C)C", "outcome": "inactive"},
      {"smiles": "CCNP(=S)(OC)O/C(C)=C/C(=O)OC(C)C", "note": "(stereo unspecified)", "outcome": "inactive"},
      {"smiles": "CNC(=O)Oc1cccc2ccccc12", "outcome": "inactive"}
    ]}
  ]
}
